# PI4K2A inh: qHTS for small molecular inhibitors of PI4K2A | activity change, negative = inhibition, % at 76.9 µM | purified PI4K2A, ADP-Glo luminescence, 1 h; active compounds read low | 420,000 compounds, 0.13% hits | Phosphatidylinositol 4-kinase type 2-alpha (Homo sapiens), Q9BTU6; in the data active means activity change below about -50%; inconclusive means mostly about -30% to -49%;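 further: -100% = wells without enzyme as full effect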
# Target sequence (Q9BTU6 whole entry, looked up): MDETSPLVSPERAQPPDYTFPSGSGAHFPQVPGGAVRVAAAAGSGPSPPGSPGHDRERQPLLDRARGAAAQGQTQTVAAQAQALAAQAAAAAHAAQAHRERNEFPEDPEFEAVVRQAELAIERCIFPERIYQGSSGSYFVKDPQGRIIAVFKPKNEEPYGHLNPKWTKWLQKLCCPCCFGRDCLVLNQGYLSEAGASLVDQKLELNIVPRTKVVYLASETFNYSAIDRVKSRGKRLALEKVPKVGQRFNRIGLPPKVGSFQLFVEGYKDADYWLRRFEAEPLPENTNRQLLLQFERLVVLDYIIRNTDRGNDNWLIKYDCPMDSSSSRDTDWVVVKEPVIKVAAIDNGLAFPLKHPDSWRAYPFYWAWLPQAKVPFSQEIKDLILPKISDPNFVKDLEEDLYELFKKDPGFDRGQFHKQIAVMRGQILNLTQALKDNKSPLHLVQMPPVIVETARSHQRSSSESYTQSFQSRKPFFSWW
#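 In this quantitative HTS, ADP production by PI4K2A was quantified luminescently after 1 h at ambient temperature; 100 microM adenosine served as plate-quality control.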
# A549 tox: Nrf2 qHTS screen for inhibitors: counterscreen for cytotoxicity. 390,000 compounds, 0.16% hits. Potency, µM (series often up to 46 µM), inactives show at the top dose activity change, negative = cytotoxicity, most hits filed as inhibitors. A549 ARE-Fluc cells, CellTiter-Fluor viability, 18-24 h; further: potency means the concentration at half of the fitted maximal effect
#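 A549 ARE_Fluc cells in 5% FBS OPTI-MEM were exposed to compounds in concentration-response for 18-24 h at 37 deg C. Viability was read by CellTiter-Fluor fluorescence (Ex 405/Em 525) after 30 min, before the luciferase read.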
# Nrf2 block: Nrf2 qHTS screen for inhibitors; A549 ARE-Fluc reporter, luciferase luminescence, 18-24 h; Potency, µM (series often up to 46 µM), for inactives: top-dose activity change, negative = inhibition, hits mostly inhibitors; 360,000 compounds, 2.1% hits; further: potency means the concentration at half of the fitted maximal effect; nearly all actives have a fitted effect of over 60% in size
#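 Nrf2 function is reported as luminescence of an ARE-controlled luciferase in A549 cells. Compounds were tested at several concentrations, and a CellTiter-Fluor read on the same wells flagged cytotoxicity.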
# KB-3-1 tox: qHTS assay for MDR1-selective chemotherapeutics: Primary screen using the parental adenocarcinoma cell KB-3-1; Potency, µM (top dose mostly 46.1 µM), actives largely listed as cytotoxic; KB-3-1 viability, CellTiter-Glo ATP luminescence, 72 h; 400,000 compounds, 1.4% hits; further: potency means the concentration at half of the fitted maximal effect; nearly all actives have a fitted effect of over 60% in size
#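 72 h, 37 °C compound treatment of KB-3-1 parental cells; CellTiter-Glo added, 10 min, luminescence read. Data corrected against DMSO-only plates and normalized before curve fitting.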
# KB-V1 MDR tox: qHTS assay for MDR1-selective chemotherapeutics: Primary screen using the drug-selected MDR subline cells KB-V1. KB-V1 MDR cells viability, CellTiter-Glo, 72 h. Potency, µM (titrated, usually from 46.1 µM), usual class: cytotoxic. 400,000 compounds, 3.4% hits; further: potency means the concentration at half of the fitted maximal effect; nearly all actives have a fitted effect of over 60% in size
#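 Cytotoxicity via CellTiter-Glo luminescence after 72 h compound exposure at 37 degrees C. Cells: drug-selected KB-V1 line, DMEM phenol-red free plus 10% FBS. Compounds tested at multiple concentrations; normalized data fitted to concentration-effect curves.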
# Giardia kill: Small Molecules that selectively kill Giardia lamblia: qHTS; 340,000 compounds, 0.15% hits; Giardia lamblia trophozoite viability; activity change, % at 7.66 µM, hits read low; AID 540267, 2011; in the data active means activity change below about -80%; inconclusive means between about -30% and that limit;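 further: parasites exposed to compound for two days anaerobically before the ATP read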
#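 Killing of trophozoites was scored by loss of ATP luminescence after a 48 hrs anaerobic exposure to compounds at 37 deg C, using 100 cells per well.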
# * = called active by the depositor; i = inactive; ? = inconclusive; . = no result given. Compounds with a hit are over-represented: about 5.7% of the library has one in this group of screens. Unless noted, the call rests on the fitted dose curve; in most records, active means well fitted curve in the direction sought with a large enough effect; inconclusive means small, poorly fitted or top-dose-only effect, or another doubt; inactive means no such curve, though single readings can be large; an effect the other way counts as inactive or inconclusive. Unless noted, on the % scale 0 is the no-effect control and ±100 the full control effect.
SMILES,PI4K2A inh,A549 tox,Nrf2 block,KB-3-1 tox,KB-V1 MDR tox,Giardia kill
COc1ccccc1CNc1nc(NC(C)C)nc2ccsc12,1.7,.,.,?,10.3µM*,.
COCCNC(=O)c1cnn2c(C(F)(F)F)cc(-c3ccc4c(c3)OCO4)nc12,-4.0,2.8%,20.7%,i,2.06µM*,-21.0
O=c1c2ccccc2nc(-c2ccccc2)n1Cc1ccc(Cl)cc1,-3.6,0.3%,15.0%,i,i,0.1
CCOC(=O)CSc1nnc([C@H](C)NC(=O)OC(C)(C)C)o1,8.6,-3.9%,.,i,i,-4.7
O=c1c(S(=O)(=O)c2ccc(Cl)cc2)cn(Cc2ccccc2)c2ccc(F)cc12,3.7,4.6%,-23.3%,i,4.11µM*,4.4
Cc1c(NC(=O)c2ccccc2NS(=O)(=O)c2ccc(Br)cc2)c(=O)n(-c2ccccc2)n1C,-1.3,-0.9%,-3.6%,i,23.1µM*,-9.0
O=c1[nH]c(/C=C/c2ccccc2F)nc2ccccc12,-2.1,-11.0%,?,4.61µM*,2.59µM*,-20.1
Cc1sc2ccccc2[n+]1CCC[n+]1c(C)sc2ccccc21,.,.,.,i,i,.
O=C1CCNc2cc3ccccc3cc21,-15.1,-23.0%,?,23.1µM*,?,-7.9
O=C(Nc1cc(Cl)ccc1O)c1snnc1-c1ccccc1,-2.3,?,?,18.4µM*,8.2µM*,-14.2
Cc1ccc(S(=O)(=O)Nc2ccc(NC(=O)c3ccc(F)cc3)cc2)cc1,2.1,5.0%,2.6%,i,i,-0.1
CC(C)(C)OC(=O)NC1CCN(c2nc(-c3ccc(Br)cc3)cs2)CC1,-2.9,.,.,.,.,.
O=C(C1CCN(c2ncnc3c2sc2cccc(F)c23)CC1)N1CCN(Cc2ccccc2)CC1,-0.1,.,.,.,.,.
COCc1cc(CN2CCCC2)c(O)c2ncccc12,-0.2,-1.9%,?,?,?,-13.0
O=C(Cn1c(-c2cncs2)nc2ccccc21)NC1CCCCC1,1.6,.,.,.,.,.
Cc1cc(OCCCCOc2ccc(S(N)(=O)=O)c(C)c2)ccc1S(N)(=O)=O,-6.3,-5.9%,11.6µM*,i,i,-10.6
N#CC1=C(N)Oc2cc(N)ccc2C1c1cccnc1 (stereo not drawn),-3.1,-0.3%,10.9%,?,i,12.9
CC1CCC(N2CC(=O)N(C3CCCCC3)C(c3ccc(Cl)cc3)C2=O)CC1 (stereo not drawn),-6.1,-8.4%,.,.,.,.
COc1ccc(CCN2C(=O)CC(NCc3ccc4c(c3)OCO4)C2=O)cc1OC (stereo not drawn),-12.0,2.6%,.,i,i,9.3
CCCCc1c(-c2ccccc2OC)ncn1CCc1cccc(Cl)c1,3.4,.,.,?,14.6µM*,.
Cc1ccc(N(Cc2ccccc2)C(=O)c2cc(S(=O)(=O)N3CCOCC3)ccc2Cl)cc1,1.0,-2.2%,?,?,?,-1.3
O=C(CSc1nnc(-c2ccccc2)n1-c1ccc(Cl)cc1)Nc1cccc2ccccc12,-5.9,.,.,.,.,.
CCCN1CCC(=NNc2ccc(S(=O)(=O)N(CC)CC)cc2[N+](=O)[O-])CC1,-1.6,-24.0%,-2.8%,?,11.6µM*,-9.5
CCOC(=O)c1[nH]c(C)c(C(=O)NCc2ccc(F)cc2)c1C,1.4,-4.1%,-29.2%,i,i,.
CCn1cc2nc(SCc3ccc(C)cc3)n(CCc3ccccc3)c(=O)c2n1,-3.6,?,20.6µM*,i,i,.
Cc1ccccc1CS(=O)(=O)Cc1ccc(C(=O)Nc2ccc(F)cc2)o1,-3.9,.,.,.,.,.
COc1ccc(N/C=C2\CCc3ccccc3C2=O)cc1,-66.0*,?,?,?,i,-13.6
